# In the supplement of paper PMC12632987:
# T1: USP38, Q8NB14
# T1 chain: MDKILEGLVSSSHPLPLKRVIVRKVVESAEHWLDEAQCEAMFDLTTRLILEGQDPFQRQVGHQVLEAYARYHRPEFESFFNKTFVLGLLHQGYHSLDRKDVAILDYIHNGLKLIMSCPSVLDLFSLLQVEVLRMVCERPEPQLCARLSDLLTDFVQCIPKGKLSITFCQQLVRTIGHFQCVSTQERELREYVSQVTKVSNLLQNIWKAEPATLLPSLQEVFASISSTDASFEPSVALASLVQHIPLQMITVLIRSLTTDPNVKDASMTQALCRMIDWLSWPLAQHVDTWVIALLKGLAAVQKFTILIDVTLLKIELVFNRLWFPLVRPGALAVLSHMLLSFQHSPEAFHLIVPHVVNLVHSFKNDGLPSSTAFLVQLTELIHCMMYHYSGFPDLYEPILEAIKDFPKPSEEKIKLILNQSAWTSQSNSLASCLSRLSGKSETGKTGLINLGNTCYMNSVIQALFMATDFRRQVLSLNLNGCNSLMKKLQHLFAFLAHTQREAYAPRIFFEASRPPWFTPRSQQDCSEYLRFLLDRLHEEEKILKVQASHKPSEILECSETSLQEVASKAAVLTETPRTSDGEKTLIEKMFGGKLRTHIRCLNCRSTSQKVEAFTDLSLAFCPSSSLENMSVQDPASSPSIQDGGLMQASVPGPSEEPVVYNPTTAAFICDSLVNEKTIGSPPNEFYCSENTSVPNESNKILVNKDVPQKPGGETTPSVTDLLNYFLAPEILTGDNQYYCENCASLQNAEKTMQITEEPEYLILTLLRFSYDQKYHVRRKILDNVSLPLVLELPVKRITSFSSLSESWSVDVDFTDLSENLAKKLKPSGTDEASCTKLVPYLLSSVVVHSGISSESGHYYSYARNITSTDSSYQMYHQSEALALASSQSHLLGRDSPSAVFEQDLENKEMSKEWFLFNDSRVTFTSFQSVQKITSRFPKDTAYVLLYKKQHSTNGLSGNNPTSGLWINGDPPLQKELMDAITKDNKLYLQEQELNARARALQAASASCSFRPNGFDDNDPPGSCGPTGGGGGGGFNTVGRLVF
# Target: T1, USP38, Q8NB14
# Assay: median log2 fold change of GCK-ALFA target abundance (FLAG IP / Myc IP barcode read proportion) (log2 ratio); each designed protein is fused to an ALFA-tag nanobody in HEK293 cells to bring the named protein to FLAG-tagged glucokinase (GCK); Myc marks an untargeted standard; higher = target protein stabilised (more abundant)
# Conditions: target protein: 3xFLAG-MCP-GCK-ALFA reporter; HEK293 landing pad (RPLP)
# Method in brief: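 Binders fused to an ALFA nanobody were recombined as a library into HEK293 landing-pad cells, which were induced with 2 μg mL^−1 doxycycline and then transfected to express a FLAG-tagged target and a Myc-tagged standard. After 48 h, circular RNA barcodes recovered by anti-FLAG and anti-Myc immunoprecipitation of lysates were reverse transcribed, amplified and sequenced. Each binder's target abundance is the median log2 ratio of FLAG to Myc barcode read proportions, from barcodes present at ≥10^−7 in both replicates, binders carrying ≥3 barcodes per replicate, a 10^−6 pseudocount and pooled replicates.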
row,Binder,median log2 fold change
1,usp_38_diff_out_18_14_352 (protein) EEELREQLLSNLRSLTEEVRRNTERLKRIVEKLRDDPESALALLETRRQALEGVIRYAREVLREARERGWEELAEAAEELIRAAEEALEEAKRLEEELKK,-0.239
2,usp_38_diff_out_18_14_335 (protein) SEELTAATLANVKTLLEDVKKVTERTKKIVAKLKDDPESATSLLESRIQAYEGVIKYAEETLEEAKKAGDKELAAAAKELIKAAKEAKEEFEKLLAELKA,-0.351
3,usp_38_diff_out_18_14_346 (protein) DEELAKQLKEQFESLTKEVEENTKRLKEIVEKLKDDPESALSLLETRIQALEGVIKYAEEEKKRAKAAGFEELAAAAEKLIKAAKAAKEEAEKLKKELKA,-0.0584
4,usp_38_diff_out_18_14_356 (protein) SEEEREATRLFIEARLAAAELVNADADKIIAYEKKHKNRSADTIEMMRGGLAAMAAELEEDLKLAKELGDEELAARLAAAQAELKARAAEFDALLAEKKA,-0.0299
5,usp_38_diff_out_18_14_341 (protein) SAELAAATLANLKSLTAEVKEVTARTEKIVEKLKDDPEAALSLLDTRKQAYEGVITYAEEVAKEAKAAGDAELEAAAKELKKAAEEALAKMEKLRAELKA,0.0312
6,usp_38_diff_out_18_14_349 (protein) SEELREQTLSNLKSLKKEVEEVTERTERIVEKLRGDPEAARALLDTRIQALEGVIKYAEEVLKEAEEEGWEEVAKAAKELIEAAKEAKKRAEELRKELEE,-0.113
7,usp_38_diff_out_18_28_363 (protein) EEERRRRLEAELEALRARLDALITEATAAITEALTAHPDDEEVWRLVDELLDALGRAAAALEEARRLLREGGPLEEVERLLREAERELERAERLLEELKA,-0.0876
8,usp_38_diff_out_18_159_359 (protein) DEELLAELDKEILRDYSTSLAEEAKEKAKKAKDPEVKKLWAEVAKTAKYAAENLDNPEALAQAAKELTALTEELKKKGALNDREELQLQGLITLLNRVAA,0.289
9,usp_38_diff_out_18_14_337 (protein) SEELRQQLLENLKSLTEEVKKEKERTLKIIEKLKDDPESALSLLDTRIQALDGVIKYAKEVAKEAKEEGDKELLEAAEKLIKEAEKAKKELEKKRAELKA,0.0476
10,usp_38_diff_out_18_28_362 (protein) AAAERARLEARLRALGARLDALITDATAAVTAALTAHPDDAAVWALVDALWDALGKAAAAVNEARELLRAGGPAEEVERALEAAEAALAEAQALLAQLRA,-0.0207
11,usp_38_diff_out_18_14_330 (protein) SEELRKAKLSNLKSLKAEVEEVTARTLRVVERLRGDPESARALLDTRIQALDGVIKYAEEVAKEAKAAGDEELAKAAEELKEAARAARARLEAAAAALAA,0.0025
12,usp_38_diff_out_18_14_357 (protein) SEAELEAQREYLEAFLEAAEIVNEEAERIIEREREKRILSADRLALMLGGLRALAEEAEEKLREARELGFEELAERLEEALERLEENAERFEALLAERRA,-0.477
13,usp_38_diff_out_18_14_332 (protein) SEELTEQIISNLEKLTKDVKENTARTLKIVEKLKDDPESALSLLDTRIQALKGVEKYAKEVLEEAKKEGNKKLEEAAEKLLKEAKAAIKTLEEKRAALKA,0.139
14,usp_38_diff_out_18_14_339 (protein) SSELAEAELSNLKSLTEEVKKVTERTEKIIEKLKDDPESAKSLLETRRQAYEGVIKYADEVLKRAEEEGYEELAKAAKELRDEAEKALERLEKLEKELEK,0.0814
15,usp_38_diff_out_18_14_344 (protein) SEELRKATKSNLESLKKDVKEVTERTKKIVAKLKDDPESALSLLETRIQALEGVIKYAEETLKEAEEEGDEELKKAAEELKKEAEEAKAEFEALLAALKA,0.232
16,usp_38_diff_out_18_28_361 (protein) MEEERRELEEELRRLEEELERLITEATEAITRALTAHPDDEEVWKLVDELWDALGKAAAAINEARELLREGGPLEEVKAKLDEARKYLKEAKKLLEELKK,0.017

row,Binder,median log2 fold change
1,usp_38_diff_out_18_14_336 (protein) SEELRKAEIENLKTLLKEVKKDTERTIKIVEKLKDDKDSATSLLETRIQAYEGVIKYAEELKERAKKEGDKELIAAAEELIKAAKEAKEKLKELLKKLKA,-0.177
2,usp_38_diff_out_18_14_340 (protein) SDELAKATLANLKTLTEEVKKVTERTEKIIKKLADDPEAAKSLLDTRKQAYQGVITYAKEVAEEAKAAGYKELLAAAEELKKAAEEALKTLEKLEKELKA,-0.499
3,usp_38_diff_out_18_14_343 (protein) SEELAEAELANLKSLKEEVKRVTERTKKIIEKLKDDPEAALSLLDTRIQAYKGVIKYAEEVLKEAKKAGYEELAKAAEELKKAAEEALKELERLRKELEA,-0.329
4,usp_38_diff_out_18_14_353 (protein) SEELREQLLSNLKTLKEEVRENRERTKRIVARLRDDPESARSLLESRIQAFKGVIKFAEELEKEAKEEGDEELLAAAKELKKEAEEALKELEALLAELDA,-0.0535
5,usp_38_diff_out_18_14_345 (protein) GEELEEQIKANLELLTKEVKENTERLVKILEKLKDDPESALSLIDTRLQALNGVKAYAEEELKRAKERGNEELKKAAEELIKAAEEAIKTLEELRKKLKA,-0.0272
6,usp_38_diff_out_18_14_351 (protein) EEELREQLLSNLKSLTKEVKENTERTKKIVEKLKDDPESASSLLDTRIQALEGVIKYAEEVLREAKEKGWEELAEAAKELIKEAKKAKEELKKLKEALKA,-0.345
7,usp_38_diff_out_18_159_358 (protein) DAELLHQLNLELLKAHLKSWAENAEKKAKKTKTEVAKKVAELAKKALELFEKDPNSKEALKEILELAKEALELIKSDPSFNDRDKTSAAGLVVLAQEVLA,0.093
8,usp_38_diff_out_18_14_350 (protein) SEELEKQKLSNLKSLKEEVKKNTERLKKIVEKLKDDPESALSLLDTRIQALEGVIKYAEEVLKEAEEKGWEELAKAAKELIKEAEKAKKEAKELKKKLLE,-0.185
9,usp_38_diff_out_18_14_347 (protein) EEELAEQLKSNFESLTKEVEENTKRTKKIIEKLKDDKESAISLLETRIQALDGVITYAKEEKKEAEEKGFEELKAAAEKLIDAATKAKEELEKLLKELKK,0.152
10,usp_38_diff_out_18_14_354 (protein) SEELREQTLSNLETLTADVEANTARLRRVVAALKDDPASARALLETRAQAMEGVIEYAERLEREAEEEGDEELLEAARRLRATAEAALAEIQALLAELDA,-0.0379
11,usp_38_diff_out_18_14_329 (protein) SEELREAILSNLKSLKKEVEKVTERTLKVLEKLKDDPESAKSLIDTRKQALDGVIKYAEEVEKEAEAAGDEETAKAAKELKKAAKEAKAKLEEAEKKLKE,-0.556
12,usp_38_diff_out_18_14_331 (protein) SEELRKAKLDNLKLLTKEVKEDTERTLRILERLRGDPEAARSLIDTRIQALEGVIKYAEEVKKEAEEAGDEELAKAAEELKKAAEEAKRRLEEARRRLEA,0.193
13,usp_38_diff_out_18_14_334 (protein) AAELRAATKANLKTLTAEVKENTERTLRIVDKLKDDPESALSLLDTRIQALKGVAKYAQEVKKEAEEAGDAELKAAAEALLKAAKAAIEELEKRRKELKE,0.0876
14,usp_38_diff_out_18_14_348 (protein) SEELYEQELSNLKSLTEEVKKNTERLKKIVEKLKDDPESALSLLETREQALKGVIKYAEEVAKEAKKEGREELLKAAEELIKAAKEALAEAKKLREELLA,-0.156
15,usp_38_diff_out_18_28_360 (protein) MEERREELEKRLKELKAELDKLITEATAAITEALEAHPDDEEVWALVDKLWDALGKAAAAINEARELLREGGDLEEVEKLLKEAEKHLKKAKELLAELKA,0.282
16,usp_38_diff_out_18_14_333 (protein) SSELEEQLISNFKSLTEEVKRDTERTLEIVEKLKDDPDAALALLDTRIQALEGVAKYAKEVKKEAEENGNEELKAAAEELLKAAEEAIKKLKEKRKELKA,-0.013
